The source made the active and inactive calls. Unless noted, the rule behind the calls is not given here.
Assays:
[1] = test system: Wnt5a (protein binding on small-molecule microarray); assay: Wnt5a binders on small-molecule microarray, primary screen, biophysical, 635/667 nm fluorescence (AID 1142); details: 635 nm fluorescence, higher = more signal;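 note: fluorescence read at 667 nm with signal to noise per printed feature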
[2] = cell viability in Huh7 cells, primary screen, cytotoxicity control for HCV replication inhibitor project, CellTiter-Glo luminescence, basal, 48 h (AID 1143); details: Huh7 HCV replicon, higher = more signal, called active from +8 up or from −8 down;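 note: Huh7 hepatoma cells carrying a hepatitis C replication reporter with no stimulus; test concentration not given here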
[3] = P. aeruginosa biofilm formation inhibitors, primary screen, PAO1 strain, BacTiter-Glo luminescence, LB-PBS (AID 1144); details: 12 h, higher = more signal
[4] = CREB reporter modulators without forskolin, primary screen, cell-based, PC12, CRE-LacZ reporter, unstimulated (AID 1145); details: no forskolin, luminescence, 4.5 h, higher = more signal, called active from +8 up or from −8 down
[5] = CREB reporter modulators under forskolin, primary screen, cell-based, PC12, CRE-LacZ reporter, forskolin-stimulated (AID 1146); details: luminescence, 4.5 h, higher = more signal, called active from +8 up or from −8 down;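 note: PC12 cells with 6xCRE LacZ reporter stimulated by forskolin 10 µM; beta-galactosidase reporter signal reflecting CREB driven transcription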
[6] = molecular target: Streptavidin (Streptomyces avidinii) (UniProt P22629); assay: streptavidin binders on small-molecule microarray, primary screen, artefact control for SMM compound annotation, biophysical, 635/667 nm fluorescence (AID 1147); details: streptavidin binding, higher = more signal;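 note: signal reflects streptavidin binding to arrayed compounds as a control protein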
[7] = small-molecule binders of probe aInhba, primary screen, biochemical, small-molecule microarray, 635/667 nm fluorescence (AID 1148); details: higher = more signal;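 note: score merges 667nm spot fluorescence with signal-to-noise for antibody binding to printed compounds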
Torsin-1A (Homo sapiens) [8] = molecular target: Torsin-1A (Homo sapiens) (UniProt O14656); assay: torsin A binders from cell lysate, primary screen, small-molecule microarray, wild-type, 635/667 nm (AID 1149); details: COS7 hTOR1A-WT lysate, 635 nm fluorescence, higher = more signal
Torsin-1A (Homo sapiens) [9] = molecular target: Torsin-1A (Homo sapiens) (UniProt O14656); assay: small-molecule binders of mutant TOR1A in lysate, primary screen, cell lysate, small-molecule microarray, COS7 lysate, 635/667 nm fluorescence (AID 1150); details: COS7 hTOR1A mutant lysate, 635 nm fluorescence, higher = more signal;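 note: score pools 667 nm emission and signal to noise measuring lysate protein binding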
[10] = test system: Sonic hedgehog protein (Shh); assay: small-molecule binders of Shh protein, primary screen, biochemical, small-molecule microarray, 635/667 nm fluorescence (AID 1151); details: small-molecule microarray binding, 635 nm fluorescence; higher = more signal;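 note: Shh protein binding to compounds spotted on small-molecule microarray slides; score combines spot fluorescence intensity with signal-to-noise across triplicate slides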
[11] = E. coli DRC41 culture turbidity changes, primary screen, E. coli filamentation inducer project, strain DRC41, OD650, 48 h (AID 1152);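 note: E. coli MC1000 strain DRC41 lacking acrAB efflux pump and sulA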; details: E. coli DRC41 (acrAB sulA), higher = more signal, called active from +8 up or from −8 down
[12] = small-molecule binders of probe aLefty1, primary screen, biochemical, small-molecule microarray, 635/667 nm fluorescence (AID 1153); details: higher = more signal;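 note: score merges spot fluorescence with signal-to-noise ratio from the scanned slide images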
[13] = PSAC antagonists in infected red cells, primary screen, cell-based, P. falciparum Indochina, OD700, 1 h (AID 1154); details: P. falciparum Indochina infected RBC osmotic lysis, higher = more signal, called active from +8 up or from −8 down
[14] = PSAC antagonists in infected red cells, primary screen, cell-based, P. falciparum Indochina, OD700, 2 h (AID 1155);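 note: lysis reports solute entry through the parasite surface anion channel PSAC; channel blockers reduce lysis of infected cells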; details: P. falciparum Indochina infected erythrocytes, osmotic lysis OD700; higher = more signal, called active from +8 up or from −8 down
[15] = osmotic lysis modulators in infected erythrocytes, primary screen, PSAC antagonist project, cell-based, P. falciparum Indochina, OD700, 3 h (AID 1156); details: higher = more signal, called active from +8 up or from −8 down
[16] = PSAC antagonists in infected red cells, primary screen, cell-based, P. falciparum Indochina, OD700, 18 h (AID 1157); details: P. falciparum Indochina infected erythrocytes, osmotic lysis OD700, 18 h; higher = more signal, called active from +8 up or from −8 down
[17] = modulators of S6 phosphorylation in cells, primary screen, cell-based, A549, cytoblot, luminescence, serum-stimulated (AID 1158); details: A549 phospho-S6 cytoblot, 5 h, higher = more signal;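 note: serum-stimulated A549 lung adenocarcinoma cells; signal is phosphorylated S6 detected by cytoblot immunostaining with HRP secondary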
[18] = molecular target: NADPH oxidase 2 (Homo sapiens) (UniProt P04839); assay: NOX2-dependent H2O2 signal modulators, primary screen, NOX inhibitor project, cell-based, HEK293-NOX2, PMA-stimulated, Amplex Red fluorescence (AID 1159); details: 45 min, higher = more signal, called active from +8 up or from −8 down; note: test concentration not given here
[19] = molecular target: NADPH oxidase 4 (Homo sapiens) (UniProt Q9NPH5); assay: NOX4-dependent H2O2 signal modulators, primary screen, NOX inhibitor project, cell-based, HEK293-NOX4, tetracycline-induced, Amplex Red fluorescence (AID 1160); details: 45 min, higher = more signal, called active from +8 up or from −8 down
[20] = molecular target: NADPH oxidase 5 (Homo sapiens) (UniProt Q96PH1); assay: NOX5-dependent H2O2 signal modulators, primary screen, NOX inhibitor project, cell-based, HEK293-NOX5, Amplex Red fluorescence (AID 1161); details: HEK293-NOX5, ionomycin, 45 min, higher = more signal
Chain of NADPH oxidase 5 (Homo sapiens) (Q96PH1 whole entry, looked up): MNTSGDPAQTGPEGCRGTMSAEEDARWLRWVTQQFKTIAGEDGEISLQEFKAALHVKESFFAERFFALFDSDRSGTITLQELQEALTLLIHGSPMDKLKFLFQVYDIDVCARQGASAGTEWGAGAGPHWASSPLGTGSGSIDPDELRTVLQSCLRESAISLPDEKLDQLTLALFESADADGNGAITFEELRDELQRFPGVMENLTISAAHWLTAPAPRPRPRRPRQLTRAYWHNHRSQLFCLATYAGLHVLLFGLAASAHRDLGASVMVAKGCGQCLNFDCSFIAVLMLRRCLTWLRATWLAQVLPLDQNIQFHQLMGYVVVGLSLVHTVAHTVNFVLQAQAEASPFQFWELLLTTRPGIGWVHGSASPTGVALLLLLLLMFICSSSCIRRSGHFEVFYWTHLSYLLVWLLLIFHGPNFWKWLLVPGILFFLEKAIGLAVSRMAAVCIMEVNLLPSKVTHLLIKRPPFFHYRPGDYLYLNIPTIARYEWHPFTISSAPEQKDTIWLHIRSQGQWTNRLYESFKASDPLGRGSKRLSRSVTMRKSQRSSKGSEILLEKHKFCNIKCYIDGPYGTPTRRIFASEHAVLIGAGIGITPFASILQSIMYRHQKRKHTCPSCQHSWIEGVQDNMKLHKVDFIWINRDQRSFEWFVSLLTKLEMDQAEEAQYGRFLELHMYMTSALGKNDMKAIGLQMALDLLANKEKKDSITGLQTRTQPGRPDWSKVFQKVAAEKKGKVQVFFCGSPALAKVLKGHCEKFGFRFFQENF

Chain of Streptavidin (Streptomyces avidinii) (P22629 whole entry, looked up): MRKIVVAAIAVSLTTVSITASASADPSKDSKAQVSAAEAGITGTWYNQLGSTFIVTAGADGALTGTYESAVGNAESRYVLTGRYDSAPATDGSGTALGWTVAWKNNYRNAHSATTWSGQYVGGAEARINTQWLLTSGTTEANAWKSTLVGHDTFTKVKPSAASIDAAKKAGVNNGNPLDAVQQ
Chain of NADPH oxidase 4 (Homo sapiens) (Q9NPH5 whole entry, looked up): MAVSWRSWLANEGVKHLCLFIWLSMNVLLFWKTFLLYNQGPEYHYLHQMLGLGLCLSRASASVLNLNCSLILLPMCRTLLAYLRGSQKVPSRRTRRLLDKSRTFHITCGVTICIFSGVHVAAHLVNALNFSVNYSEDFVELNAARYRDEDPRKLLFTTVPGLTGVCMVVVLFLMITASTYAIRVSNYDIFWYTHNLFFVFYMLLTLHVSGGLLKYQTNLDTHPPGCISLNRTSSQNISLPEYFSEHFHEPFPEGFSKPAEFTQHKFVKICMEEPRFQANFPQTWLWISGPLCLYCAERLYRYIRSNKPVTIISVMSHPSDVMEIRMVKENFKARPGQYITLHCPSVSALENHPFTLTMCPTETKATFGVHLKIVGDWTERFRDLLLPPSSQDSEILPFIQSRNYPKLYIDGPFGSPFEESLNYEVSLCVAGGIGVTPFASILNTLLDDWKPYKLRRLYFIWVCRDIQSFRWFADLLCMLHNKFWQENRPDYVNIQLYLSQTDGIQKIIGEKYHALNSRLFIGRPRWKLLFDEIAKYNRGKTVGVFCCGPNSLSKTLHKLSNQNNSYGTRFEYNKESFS
Chain of Torsin-1A (Homo sapiens) (O14656 whole entry, looked up): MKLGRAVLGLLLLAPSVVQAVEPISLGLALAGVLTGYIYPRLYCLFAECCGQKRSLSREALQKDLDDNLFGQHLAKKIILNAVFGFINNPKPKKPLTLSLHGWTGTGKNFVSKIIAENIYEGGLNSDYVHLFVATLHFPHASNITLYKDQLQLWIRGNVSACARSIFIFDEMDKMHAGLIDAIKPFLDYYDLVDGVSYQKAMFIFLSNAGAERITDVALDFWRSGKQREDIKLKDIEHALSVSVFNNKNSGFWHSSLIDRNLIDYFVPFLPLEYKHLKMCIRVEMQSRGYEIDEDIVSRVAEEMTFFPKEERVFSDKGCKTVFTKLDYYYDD
Chain of NADPH oxidase 2 (Homo sapiens) (P04839 whole entry, looked up): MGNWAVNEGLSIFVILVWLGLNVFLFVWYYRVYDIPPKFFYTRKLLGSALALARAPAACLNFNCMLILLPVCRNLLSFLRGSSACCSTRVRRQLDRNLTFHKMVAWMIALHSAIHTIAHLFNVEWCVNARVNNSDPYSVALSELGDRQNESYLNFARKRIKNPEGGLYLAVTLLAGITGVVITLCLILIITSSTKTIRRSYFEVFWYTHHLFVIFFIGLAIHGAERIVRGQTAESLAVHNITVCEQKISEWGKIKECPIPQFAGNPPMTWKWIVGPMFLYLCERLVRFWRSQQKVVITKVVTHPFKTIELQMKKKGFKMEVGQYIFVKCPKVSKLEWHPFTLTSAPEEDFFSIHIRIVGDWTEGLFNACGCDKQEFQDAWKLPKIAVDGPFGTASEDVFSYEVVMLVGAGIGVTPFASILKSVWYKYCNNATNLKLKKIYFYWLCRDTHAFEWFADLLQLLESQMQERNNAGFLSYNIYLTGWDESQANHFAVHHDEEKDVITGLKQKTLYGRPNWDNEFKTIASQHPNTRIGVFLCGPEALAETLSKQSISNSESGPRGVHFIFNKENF

## COC(=O)[C@@]1(Cc2ccc(OC)cc2)[C@H]2c3cc(C(=O)N(C)C)n(CCc4ccccn4)c3C[C@H]2CN1C(=O)c1ccccc1
[1]
  composite z-score: 1.19
[2]
  z-score: -2.18 (inactive)
[3]
  z-score: 0.165 (inactive)
[4]
  z-score: 1.92 (inactive)
[5]
  z-score: 0.577 (inactive)
[6]
  composite z-score: 1.86
[7]
  composite z-score: 1.17
Torsin-1A (Homo sapiens) [8]
  composite z-score: -0.128
Torsin-1A (Homo sapiens) [9]
  composite z-score: 1.04
[10]
  composite z-score: -0.127
[11]
  z-score: -1.83 (inactive)
[12]
  composite z-score: 1.64
[13]
  z-score: 3.81 (inactive)
[14]
  z-score: 1.77 (inactive)
[15]
  z-score: 1.01 (inactive)
[16]
  z-score: 1.58 (inactive)
[17]
  z-score: -0.334
[18]
  z-score: 0.63 (inactive)
[19]
  z-score: -0.925 (inactive)
[20]
  z-score: -1.04

## C=CCNC(=O)[C@@H]1[C@H]2C(=O)O[C@H](c3ccccc3)[C@H](c3ccccc3)N2[C@H](c2ccc(O)cc2)[C@@]12C(=O)Nc1ccc(C#CCNC(N)=O)cc12
[1]
  composite z-score: -0.525
[2]
  z-score: -0.0804 (inactive)
[3]
  z-score: -0.233 (inactive)
[4]
  z-score: 1.21 (inactive)
[5]
  z-score: -0.434 (inactive)
[6]
  composite z-score: -0.325
[7]
  composite z-score: -0.339
Torsin-1A (Homo sapiens) [8]
  composite z-score: -0.138
Torsin-1A (Homo sapiens) [9]
  composite z-score: 0.121
[10]
  composite z-score: 0.316
[11]
  z-score: -1.29 (inactive)
[12]
  composite z-score: 0.186
[13]
  z-score: 0.448 (inactive)
[14]
  z-score: -0.261 (inactive)
[15]
  z-score: -0.519 (inactive)
[16]
  z-score: 0.32 (inactive)
[17]
  z-score: -0.203
[18]
  z-score: 0.334 (inactive)
[19]
  z-score: -0.211 (inactive)
[20]
  z-score: 0.0297

## CCCC[C@H]1OB(O)C[C@H]2C1=C(COC)Cn1c(=O)n(-c3ccccc3)c(=O)n12
[1]
  composite z-score: 0.0162
[2]
  z-score: 0.0344 (inactive)
[3]
  z-score: -0.549 (inactive)
[4]
  z-score: -0.327 (inactive)
[5]
  z-score: 0.124 (inactive)
[6]
  composite z-score: -0.333
[7]
  composite z-score: -0.182
Torsin-1A (Homo sapiens) [8]
  composite z-score: 0.0681
Torsin-1A (Homo sapiens) [9]
  composite z-score: 0.0861
[10]
  composite z-score: 0.948
[11]
  z-score: 0.929 (inactive)
[12]
  composite z-score: -0.101
[13]
  z-score: 0.43 (inactive)
[14]
  z-score: 0.0541 (inactive)
[15]
  z-score: 0.11 (inactive)
[16]
  z-score: 0.0357 (inactive)
[17]
  z-score: 0.385
[18]
  z-score: 0.175 (inactive)
[19]
  z-score: 0.317 (inactive)
[20]
  z-score: 0.476

## CC(C)C[C@@H]1NC(=O)[C@@H]2C[C@H](C(=O)NCc3ccc(F)cc3)[C@H](c3cccc(OCCO)c3)N2C1=O
[1]
  composite z-score: 1.9
[2]
  z-score: -0.119 (inactive)
[3]
  z-score: -1.53 (inactive)
[4]
  z-score: 0.826 (inactive)
[5]
  z-score: -0.798 (inactive)
[6]
  composite z-score: -0.443
[7]
  composite z-score: 0.286
Torsin-1A (Homo sapiens) [8]
  composite z-score: 0.265
Torsin-1A (Homo sapiens) [9]
  composite z-score: 1.3
[10]
  composite z-score: 1.75
[11]
  z-score: 1.39 (inactive)
[12]
  composite z-score: -0.204
[13]
  z-score: 8.19 (active)
[14]
  z-score: 0.722 (inactive)
[15]
  z-score: -1.79 (inactive)
[16]
  z-score: 0.546 (inactive)
[17]
  z-score: 0.74
[18]
  z-score: 1.33 (inactive)
[19]
  z-score: 1.08 (inactive)
[20]
  z-score: 1.44

## CO[C@H]1O[C@H](CO)[C@@H](OC(=O)Nc2ccccc2)[C@H](OC(=O)Nc2ccccc2)[C@@H]1OC(=O)Nc1ccccc1
[1]
  composite z-score: 1.13
[2]
  z-score: -4.73 (inactive)
[3]
  z-score: -0.309 (inactive)
[4]
  z-score: 0.101 (inactive)
[5]
  z-score: -0.825 (inactive)
[6]
  composite z-score: 0.467
[7]
  composite z-score: 0.347
Torsin-1A (Homo sapiens) [8]
  composite z-score: 0.451
Torsin-1A (Homo sapiens) [9]
  composite z-score: 0.872
[10]
  composite z-score: 1.48
[11]
  z-score: -0.24 (inactive)
[12]
  composite z-score: -0.369
[13]
  z-score: 6.99 (inactive)
[14]
  z-score: 1.35 (inactive)
[15]
  z-score: 0.111 (inactive)
[16]
  z-score: 1.18 (inactive)
[17]
  z-score: 0.725
[18]
  z-score: -3.38 (inactive)
[19]
  z-score: -0.394 (inactive)
[20]
  z-score: -1.13

## CCCCCN1CC=CC23O[C@@H]4/C=C\CCC(C)OC(=O)C4[C@H]2C(=O)N(C(C)CO)[C@@H]3C1=O (stereo not given in full)
[1]
  composite z-score: -0.105
[2]
  z-score: 0.28 (inactive)
[3]
  z-score: -0.818 (inactive)
[4]
  z-score: -1.17 (inactive)
[5]
  z-score: -0.672 (inactive)
[6]
  composite z-score: -0.659
[7]
  composite z-score: -0.0933
Torsin-1A (Homo sapiens) [8]
  composite z-score: -1.11
Torsin-1A (Homo sapiens) [9]
  composite z-score: -0.742
[10]
  composite z-score: 1.09
[11]
  z-score: 0.585 (inactive)
[12]
  composite z-score: 0.0077
[13]
  z-score: 0.901 (inactive)
[14]
  z-score: -0.356 (inactive)
[15]
  z-score: 0.847 (inactive)
[16]
  z-score: 0.355 (inactive)
[17]
  z-score: -0.0749
[18]
  z-score: 0.642 (inactive)
[19]
  z-score: -0.2 (inactive)
[20]
  z-score: 1.84

## COc1ccc(/C=C/C=O)cc1
[1]
  composite z-score: 0.156
[2]
  z-score: 0.0307 (inactive)
[3]
  z-score: -0.577 (inactive)
[4]
  z-score: 0.209 (inactive)
[5]
  z-score: 0.561 (inactive)
[6]
  composite z-score: 0.166
[7]
  composite z-score: -0.102
Torsin-1A (Homo sapiens) [8]
  composite z-score: -0.238
Torsin-1A (Homo sapiens) [9]
  composite z-score: 0.0564
[10]
  composite z-score: 1.6
[11]
  z-score: 0.0676 (inactive)
[12]
  composite z-score: 0.11
[13]
  z-score: -0.0134 (inactive)
[14]
  z-score: -0.113 (inactive)
[15]
  z-score: 0.392 (inactive)
[16]
  z-score: 0.0327 (inactive)
[17]
  z-score: -0.416
[18]
  z-score: -0.721 (inactive)
[19]
  z-score: -0.379 (inactive)
[20]
  z-score: 0.589

## C=C(CC1([C@@H](NP(=O)(c2ccccc2)c2ccccc2)[C@H]2C[C@@H]2CCCC)CC1)c1ccccc1
[1]
  composite z-score: 0.542
[2]
  z-score: -3.74 (inactive)
[3]
  z-score: 0.955 (inactive)
[4]
  z-score: 0.4 (inactive)
[5]
  z-score: 0.151 (inactive)
[6]
  composite z-score: 1.39
[7]
  composite z-score: 0.374
Torsin-1A (Homo sapiens) [8]
  composite z-score: 0.443
Torsin-1A (Homo sapiens) [9]
  composite z-score: 0.738
[10]
  composite z-score: -0.509
[11]
  z-score: -1.67 (inactive)
[12]
  composite z-score: 0.568
[13]
  z-score: 0.579 (inactive)
[14]
  z-score: 0.495 (inactive)
[15]
  z-score: 2.62 (inactive)
[16]
  z-score: 0.935 (inactive)
[17]
  z-score: 0.534
[18]
  z-score: -0.538 (inactive)
[19]
  z-score: -0.988 (inactive)
[20]
  z-score: -2.95

## COc1ccc(C#Cc2ccc3c(c2)[C@]2(C(=O)N3)[C@H](C(=O)Nc3nc4ccccc4s3)[C@H]3C(=O)O[C@H](c4ccccc4)[C@H](c4ccccc4)N3[C@@H]2c2ccc(O)cc2)cc1
[1]
  composite z-score: 0.823
[2]
  z-score: -1.3 (inactive)
[3]
  z-score: -0.782 (inactive)
[4]
  z-score: 0.0653 (inactive)
[5]
  z-score: -0.0135 (inactive)
[6]
  composite z-score: 2.25
[7]
  composite z-score: 1.43
Torsin-1A (Homo sapiens) [8]
  composite z-score: 1.41
Torsin-1A (Homo sapiens) [9]
  composite z-score: 0.903
[10]
  composite z-score: 2.02
[11]
  z-score: 0.663 (inactive)
[12]
  composite z-score: 1.1
[13]
  z-score: -0.383 (inactive)
[14]
  z-score: 0.53 (inactive)
[15]
  z-score: -6.71 (inactive)
[16]
  z-score: 0.957 (inactive)
[17]
  z-score: -0.249
[18]
  z-score: 0.548 (inactive)
[19]
  z-score: 0.792 (inactive)
[20]
  z-score: -2.5

— PubChem BioAssay
